Screens (PubChem BioAssay)
12-LOX inh = Primary qHTS assay for inhibitors of human arachidonate 12S-lipoxygenase (ALOX12): Round 2 | Polyunsaturated fatty acid lipoxygenase ALOX12 (Homo sapiens), P18054 | purified 12hLO, xylenol orange hydroperoxide absorbance | Potency, µM (top dose mostly 108 µM), inactives show top-dose activity change, negative = inhibition, most hits filed as inhibitors | 580,000 compounds, 1.1% hits; further: on the % scale 0 is the no-effect control and ±100 the full control effect
Target sequence (P18054 whole entry, looked up): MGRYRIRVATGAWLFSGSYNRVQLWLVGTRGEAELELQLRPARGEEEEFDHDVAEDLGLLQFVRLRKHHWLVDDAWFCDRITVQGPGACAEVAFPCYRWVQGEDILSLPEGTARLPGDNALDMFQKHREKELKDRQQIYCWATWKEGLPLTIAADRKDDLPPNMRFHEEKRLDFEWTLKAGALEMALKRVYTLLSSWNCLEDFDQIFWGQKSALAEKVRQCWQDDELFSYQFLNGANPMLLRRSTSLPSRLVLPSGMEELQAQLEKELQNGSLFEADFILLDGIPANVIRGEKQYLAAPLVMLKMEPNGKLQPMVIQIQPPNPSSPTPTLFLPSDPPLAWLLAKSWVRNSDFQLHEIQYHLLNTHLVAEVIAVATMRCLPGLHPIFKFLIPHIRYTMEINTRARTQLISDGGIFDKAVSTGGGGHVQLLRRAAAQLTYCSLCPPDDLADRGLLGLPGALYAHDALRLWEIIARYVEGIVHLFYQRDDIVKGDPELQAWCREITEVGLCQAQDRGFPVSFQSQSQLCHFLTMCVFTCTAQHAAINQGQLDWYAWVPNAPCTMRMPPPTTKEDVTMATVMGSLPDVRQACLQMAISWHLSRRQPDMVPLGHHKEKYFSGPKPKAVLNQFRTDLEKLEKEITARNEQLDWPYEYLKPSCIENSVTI
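Purified human 12hLO at 150 nM in 25 mM Hepes, 0.01% Triton X-100, pH 7.0, preincubated 15 min at room temperature with compound. Reaction started with 40 uM arachidonic acid, 30 min at room temperature. Hydroperoxide measured by Fe-xylenol orange, 573/405 nm absorbance ratio.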
MCF10A rereplic = A quantitative high throughput screen for small molecules that induce DNA re-replication in MCF 10a normal breast cells. 350,000 compounds, 2.9% hits. Potency, µM (top dose mostly 46.1 µM), for inactives: at the top dose activity, positive = re-replication, most hits filed as activators. MCF 10A DNA re-replication, Hoechst nuclear intensity, 48 h; further: % of control where 0% means no effect; nearly all actives have a fitted effect of over 50% in size
SW480 rerep = A quantitative high throughput screen for small molecules that induce DNA re-replication in SW480 colon adenocarcinoma cells; SW480 DNA re-replication, Hoechst DNA content imaging, 48 h; Potency, µM (titrated, usually from 46.1 µM), for the others: top-dose re-replication activation, actives largely listed as activators; 340,000 compounds, 1.8% hits; further: % of control where 0% means no effect; nearly all actives have a fitted effect of over 55% in size
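SW480 cells exposed to compounds for 48 hr at 37 C, 5% CO2, then Hoechst-stained 40 min. Nuclear DNA content imaged by fluorescence scanning (405 nm excitation, 500-530 nm emission); re-replication scored as increased high-intensity nuclei.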
KB-3-1 cytotox = qHTS assay for MDR1-selective chemotherapeutics: Primary screen using the parental adenocarcinoma cell KB-3-1. KB-3-1 viability, CellTiter-Glo ATP luminescence, 72 h. Potency, µM (top dose mostly 46.1 µM), hits mostly cytotoxic. 400,000 compounds, 1.4% hits. AID 1347075, 2019; further: on the % scale 0 is the no-effect control and ±100 the full control effect; nearly all actives have a fitted effect of over 60% in size
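Using CellTiter-Glo luminescence, growth of non-resistant KB-3-1 adenocarcinoma cells is assessed 72 h after pin-tool compound addition at 37 °C. Normalized responses across the concentration series yield fitted curves.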
KB-V1 MDR tox = qHTS assay for MDR1-selective chemotherapeutics: Primary screen using the drug-selected MDR subline cells KB-V1; AID 1347076, 2019; KB-V1 MDR cells viability, CellTiter-Glo, 72 h; 400,000 compounds, 3.4% hits; Potency, µM (series often up to 46.1 µM), actives largely listed as cytotoxic; further: on the % scale 0 is the no-effect control and ±100 the full control effect; nearly all actives have a fitted effect of over 60% in size
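Compound-treated KB-V1 multidrug-resistant cells, 72 h, 37 degrees C; viability by CellTiter-Glo. Fitted qHTS curves give the values.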
PINK1 modulator = A Quantitative High throughput Screen to Identify Chemical Modulators of PINK1 Expression. PINK1 immunofluorescence, high-content cytometry, 24 h. Potency, µM (doses to about 76.6 µM), without a hit: at the top dose activation (PINK1 increase), most hits filed as activators. 410,000 compounds, 0.2% hits. AID 624263, 2012; active means well fitted activation curve with a large enough effect; inconclusive means small, poorly fitted or top-dose-only effect; cell line not stated here; further: % of control where 0% means no effect; nearly all actives have a fitted effect of over 65% in size
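PINK1 protein level read as immunofluorescence by microplate cytometer in a fixed, stained stable cell line after 24 h exposure to five compound concentrations, with CCCP as control.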
* = called active by the depositor; i = inactive; ? = inconclusive; . = no result given; [ ] = another dose, or the depositor's remark. Compounds with a hit are over-represented: about 5.8% of the library has one in this group of screens. Unless noted, the call rests on the fitted dose curve; in most records, active means well fitted curve in the direction sought with a large enough effect; inconclusive means small, poorly fitted or top-dose-only effect, or another doubt; inactive means no such curve, though single readings can be large; an effect the other way counts as inactive or inconclusive. Potency means the concentration at half of the fitted maximal effect.

SMILES	12-LOX inh	MCF10A rereplic	SW480 rerep	KB-3-1 cytotox	KB-V1 MDR tox	PINK1 modulator
COc1cc(CCC(=O)Nc2cccc(S(=O)(=O)N(C)C)c2)cc(OC)c1OC	-1%	-2%	?	i	21µM*	8%
CC1(OC(=O)CCc2ccccc2)C(=O)C=C2C=C(c3ccc(C#N)cc3)N(Cc3ccccc3)C=C2C1=O (stereo unspecified)	-16%	-14%	1%	i	i	1%
COc1ccccc1S(=O)(=O)Cc1ccc(C(=O)N2CCN(c3ccc(C)cc3)C(C)C2)o1 (stereo unspecified)	1%	24%	?	?	?	5%
COc1ccccc1CNC(=O)COC(=O)C1CCN(c2ccc(C(F)(F)F)cn2)CC1	6%	8%	4.6µM*	i	i	-1%
Cc1ccc(-c2nn(Cc3ccccc3)cc2C(=O)N2CCN(CCO)CC2)cc1	9%	.	.	.	.	.
Cc1ccc(C(=O)N2CCCC(c3ccc(Cl)cc3)=N2)cc1	-1%	18µM*	?	i	i	2%
COc1ccc(C(=O)NCCNc2nc3ccc(C)cc3cc2C#N)cc1	?	21µM*	?	i	i	8%
C=CCC[C@@H](Cc1ccc(F)cc1)C(=O)OC[C@H](Cc1c[nH]c2ccccc12)NC(=O)[C@@H](CC=C)CC(=O)N[C@@H](CO)Cc1ccccc1	-17%	?	?	i	?	1%
COC(=O)c1[nH]c2ccc(C)cc2c1NC(=O)c1ccccc1[N+](=O)[O-]	4%	?	-5%	i	16µM*	23%
Cc1ccccc1-c1nc2cc(NC(=O)c3cccs3)ccc2o1	15%	.	.	.	.	.
O=C(Cn1ncc2ccccc2c1=O)Nc1ccc(F)c(F)c1F	-27%	.	.	.	.	.
Cc1cccc(NC(=O)CSc2nnc([C@@H]3CCCN3C(=O)OC(C)(C)C)o2)c1C	0%	5%	1%	21µM*	?	7%
COc1ccc(NC(=O)C2(C)CCN2Cc2ccc(OC)c3ccccc23)cc1OC (stereo unspecified)	-23%	.	.	i	i	1%
O=C(NCc1ccco1)c1cc(C(=O)C2CCCCC2)c[nH]1	-21%	19%	-1%	i	10µM*	4%[38.3 µM]
CC1=C(C#N)C(c2ccccc2)C2=C(N1)c1ccccc1C2=O (stereo unspecified)	-8%	1.5µM*	8.2µM*	2.1µM*	3.3µM*	4%
O=C(NCC1CCCO1)/C(=C\c1ccco1)NC(=O)c1ccc(Cl)cc1 (stereo unspecified)	-4%	-9%	-7%	i	i	0%
Cc1c(Cl)cccc1NS(=O)(=O)c1ccccc1	-2%	27%	1%	i	18µM*	2%
CC(C(=O)Nc1ccc(F)cc1)n1nnc2sc(-c3ccccc3)cc2c1=O (stereo unspecified)	32µM*	.	.	.	.	.
Cc1ccc(S(=O)(=O)N2CCCCC2)cc1NC(=O)C1CCC1	-8%	10%	6%	i	23µM*	0%
COc1ccc(/C=N/OC(=O)Nc2ccccc2OC)cc1	1%	7.3µM*	?	10µM*	9.2µM*	4%
Cc1ccc(C)c(Nc2nc3nonc3nc2Nc2cccc(C)c2C)c1	-9%	.	.	21µM*	?	?
CCOC(=O)c1cnc2c(c(C)nn2C)c1Oc1ccc(Cl)cc1	?	16%	2%	?	3.3µM*	3%[38.3 µM]
CC#CCn1cc2c3c(cccc31)[C@H](CC(C)C)N[C@H](C(=O)NCc1ccccc1)C2	33%[176 µM]	.	.	.	.	.
O=C(NC1CCCCCC1)c1cc(S(=O)(=O)N2CCOCC2)ccc1N1CCCCC1	0%	21%	1%	?	8.2µM*	?
CCOC(=O)N1CCN(C(=O)CS(=O)(=O)c2cn(Cc3ccccc3C)c3ccccc23)CC1	.	2%	0%	i	?	4%
SMILES	12-LOX inh	MCF10A rereplic	SW480 rerep	KB-3-1 cytotox	KB-V1 MDR tox	PINK1 modulator
CCN(CC)c1ccc2ccc(=O)oc2c1	-10%	?	18µM*	i	i	3%
C[C@H](NC(=O)c1ccco1)C(=O)Nc1nc(-c2ccccn2)cs1	-2%	2%	?	i	4.1µM*	-2%
COc1cccc(N2CCN(C(=O)c3ccc(CS(=O)c4ccc(C)cc4)o3)CC2)c1 (stereo unspecified)	-21%	?	?	0.37µM*	?	4%
Cc1cccc(CN2CCN(C(c3ccccc3)c3ccc(Cl)cc3)CC2)c1 (stereo unspecified)	?	23µM*	7%	i	?	35µM*
Cc1nn(CCc2nnc(Nc3ccn(Cc4ccccc4Cl)n3)s2)c(C)c1Cl	-1%	.	.	.	.	.
Cc1ccc(/C=N/NC(=O)C2COc3ccccc3O2)s1 (stereo unspecified)	-14%	1.8µM*	2.8µM*	2.1µM*	?	4%
CCN(Cc1ccccc1)C(c1cc2cc(C)ccc2[nH]c1=O)c1nnnn1CCOC (stereo unspecified)	?	1%	3%	?	16µM*	2%
O=C(NCc1ccccc1F)c1cccc(S(=O)(=O)N2CCCCC2)c1	1%	2%	15%	i	4.1µM*	-1%
COc1ccc(C2=Nn3c(nnc3-c3ccccc3Cl)SC2)cc1OC1CCCC1	1%	16µM*	21µM*	?	i	8%
CC(C)(C)c1cc(N2CCOCC2)n2ncc(-c3ccc(Cl)cc3)c2n1	104%	?	16%	i	i	?
CCN(CC)C(=S)SCCOc1cccc(C)c1	2%	.	.	.	.	.
COc1ccc(NS(=O)(=O)c2cc(C(=O)N3CCc4sccc4C3)ccc2Cl)cc1	48%	.	.	.	.	.
CC(=O)N1CCC(N(CCCN2CCC(C)CC2)C(=O)Nc2ccccc2C(F)(F)F)CC1	0%	.	.	.	.	.
Cc1cc(SCC(=O)c2ccc3c(c2)OCO3)nc2ccccc12	-23%	2%	1%	i	i	2%[38.3 µM]
CC1CC(=O)N(CC(=O)Nc2ccc3c(c2)OCO3)c2ccccc2S1 (stereo unspecified)	15%	3%	1%	?	16µM*	0%[38.3 µM]
CCS(=O)(=O)N1Cc2ccccc2CC1C(=O)N1CCN(c2ccccc2)CC1 (stereo unspecified)	-6%	11%	3%	i	10µM*	-1%
COc1ccc(C(=O)Nc2ccc3oc(-c4ccccc4C)nc3c2)cc1	-10%	.	.	.	.	.
Cc1ccc(SC2=C[C@@]3(O)CC[C@@H](O)[C@@](Sc4ccc(C)cc4)(C2=O)[C@H]3O)cc1	?	.	.	?	16µM*	0%
COc1ccccc1N1CN(Cc2cccnc2)Cn2c1nc(C)c(Cc1ccccc1)c2=O	4%	.	.	.	.	.
CC(=O)NC1C(=O)N(CCN2CCOCC2)c2ccc(Br)cc21 (stereo unspecified)	32µM*	12%	-5%	?	i	3%
O=C(Cc1n[nH]c(=O)c2ccccc12)NC1CCCc2c1[nH]c1ccccc21 (stereo unspecified)	45µM*	.	.	.	.	.
COC(=O)c1ccn(Cc2ccccc2Br)n1	15%	.	.	.	.	.
CC(C)(C)CC(C)(C)SSc1n[nH]c(=S)s1	35µM*	-7%	?	?	i	0%
